# Source: PubChem BioAssay
# BoNT-A LC inh2: BoNT/A light chain protease inhibitors, primary screen, biochemical, flow cytometry, MLPCN library. hit rate 0.17% among 360,000. inhibition, % at 10 µM. multiplex microsphere protease substrate cleavage. AID 588499, 2011. Botulinum neurotoxin type A light chain protease (Clostridium botulinum A str. ATCC 3502); also: plate controls were buffer without enzyme for full effect and enzyme alone for no effect
# BoNT F protease: BoNT/F light chain protease inhibitors, primary screen, biochemical, flow cytometry, MLPCN library | Multiplex microsphere protease cleavage assay | inhibition, % at 10 µM | Botulinum neurotoxin type F light chain protease (Clostridium botulinum) | hit rate 0.22% among 360,000; in the data active = inhibition above about 35%, passing the limit was not always enough; inconclusive = no clear call, values can overlap the other calls; also: plate controls were buffer without enzyme for full effect and enzyme alone for no effect
# Bead autofluor: compound fluorescence in toxin protease inhibitor counterscreen; compound autofluorescence counterscreen, microsphere flow cytometry; hits give high values; fluorescence intensity (no concentration beside the values); hit rate 3.1% among 360,000; AID 624483; in the data active = fluorescence intensity above about 16000; inconclusive = no clear call, values can overlap the other calls
# 3CLpro inhibitor: SARS-CoV 3CLpro protease inhibitors, primary screen, biochemical, quenched FRET; hit rate 0.14% among 290,000; Replicase polyprotein 1ab (Severe acute respiratory syndrome coronavirus), P0C6X7; AID 1706, 2009; inhibition, % at 6 µM; recombinant SARS-CoV 3CLpro, quenched FRET peptide cleavage; in the data active = inhibition above about 12%
# CCHFV vOTU inh: CCHFV vOTU protease inhibitors, primary screen, biochemical, Pep-AMC substrate, fluorescence; AID 651958, 2012; hit rate 0.55% among 370,000; Crimean-Congo hemorrhagic fever virus L polyprotein viral ovarian tumor (vOTU) protease …; inhibition, % at 11.5 µM; in the data active = inhibition above about 30%; also: 0% = vehicle wells with enzyme and 100% = no enzyme wells
# Anthrax LF prot: Bacillus anthracis LF protease inhibitors, primary screen, biochemical, multiplex microsphere, MLPCN library; Lethal factor (Bacillus anthracis), P15917; hit rate 0.12% among 360,000; multiplex microsphere protease cleavage assay; inhibition, % at 10 µM; AID 588501, 2011; also: plate controls were buffer without enzyme for full effect and enzyme alone for no effect
# * = called active by the depositor; ? = inconclusive; · = no result shown. Only some compounds are listed: those with a hit (about 3.9% of all), similar ones and a draw of the others. Rule as the data show it, unless noted: active = inhibition above about 30%; inconclusive = no clear call, values can overlap the other calls; inactive = below that.
SMILES,BoNT-A LC inh2,BoNT F protease,Bead autofluor,3CLpro inhibitor,CCHFV vOTU inh,Anthrax LF prot
CCc1ccc(C(C)NC(=O)Cn2cnc3c(=O)n(C)c(=O)n(C)c32)cc1 (centres undefined),0,0,16189*,2,-2,-1
COC1OC2COC(c3ccccc3)OC2C(O)C1NC(=O)c1ccccc1 (centres undefined),0,4,4180,·,-1,3
CCCNC(=O)c1ccc(C)c(NC(=O)C2=C(C)OCCS2)c1,-4,-4,3505,4,-10,4
COc1cc(C2C3=C(COC3=O)Oc3cc4c(cc32)OCO4)cc(OC)c1O (centres undefined),0,5,3572,·,-6,-9
O=C(CSc1nnc(-c2cccnc2)n1-c1ccccc1)Nc1cccc2ccccc12,·,·,·,·,-8,·
COc1ccc(CNC(=O)CCn2c(=O)oc3ccccc32)c(OC)c1,0,2,4537,4,-4,-9
N#Cc1nc(-c2ccco2)oc1N1CCN(c2ccccc2)CC1,0,6,3193,3,2,-2
COc1cc2c(cc1NS(=O)(=O)N1CCCCC1)oc1ccccc12,-4,-5,23461*,4,-9,-6
CC1(O)c2ccccc2C(=O)N1Cc1ccccc1 (centres undefined),-2,-2,17655*,-7,-4,1
CCn1c(COc2cccc(OC)c2)nnc1SCC(=O)Nc1ccccc1C(=O)OC,?,6,19252*,0,-1,1
Cc1ccc(S(=O)(=O)N2CCCN(S(=O)(=O)c3ccc4c(c3)OCCO4)CC2)cc1,-11,-15,26607*,1,-11,-7
CCOC(=O)Cc1nnc(Nc2ccc(C)cc2C)c2ccccc12,1,-1,2592,1,-11,0
O=C(N/N=C/c1ccc(O)cc1O)c1ccc(NC(=O)C2CCCCC2)cc1,2,4,4739,-8,6,36*
COc1ccc(/C=C/C(=O)c2ccc(Cl)cc2)c(OC)c1,4,1,18548*,2,-3,0
COC(=O)c1ccc(N2CCC(c3cc(-c4ccc(OC)cc4)n[nH]3)CC2)c([N+](=O)[O-])c1,-2,-6,23463*,8,1,-5
Cc1ccccc1CN1CCCCC(NC(=O)c2cccc(F)c2)C1=O (centres undefined),·,·,·,·,-3,·
CC(C)CCNC(=O)C1(C)CCN1Cc1ccc(-c2ccccn2)cc1 (centres undefined),0,-2,3745,·,7,3
O=C1C=C(NCC2CCCO2)C2(CCCCC2)O1 (centres undefined),2,2,19832*,-2,-4,-3
O=C(CCn1c(=O)c2sccc2n(CC(=O)NCc2ccco2)c1=O)NCc1ccccc1,-4,-9,24369*,7,16,-4
Cc1ccc(NC(=O)CNc2cc(S(=O)(=O)N3CCOCC3)ccc2N2CCOCC2)cc1S(=O)(=O)N(C)C,0,-5,3427,·,13,-6
CCN(CC(=O)Nc1ccc(OC)cc1)C(=O)c1ccc([N+](=O)[O-])cc1,-1,0,3228,4,-6,-2
CN(c1ccccc1C(=O)O)S(=O)(=O)c1ccc2[nH]c(=O)[nH]c2c1,1,-10,3874,5,-16,4
CCC(=O)Nc1nnc(SCC(=O)NC2CCCC2)s1,2,5,5876,1,9,1
O=C(NCc1cccnc1)C1CCN(S(=O)(=O)c2cccs2)CC1,-2,-2,23889*,2,1,0
CNc1ncc(C(=O)c2ccc(Cl)c(Cl)c2)s1,0,6,8986,4,9,-10
O=C(Nc1ccc(S(=O)(=O)NCC2CCCO2)cc1)c1ccccc1 (centres undefined),-1,6,2654,7,3,0
COCC1CN(CCc2ccc(F)cc2)S(=O)(=O)c2c(OCCN3C(=O)[C@@H]4[C@H](C3=O)[C@@H]3C=C[C@H]4C3)cccc2O1 (some centres undefined),·,·,·,·,2,·
COc1ccc2c(c1)CCC(C)N2C(=O)C(=O)c1c[nH]c2ccccc12 (centres undefined),0,-4,4514,-1,3,-1
CCc1ccc(N2CC(C(=O)Nc3ccc(OC)c(S(=O)(=O)N4CCOCC4)c3)CC2=O)cc1 (centres undefined),0,-1,3577,·,14,-8
CC(O)c1cc2c(s1)c1cnn(Cc3ccccc3F)c(=O)c1n2C (centres undefined),0,-2,2771,·,·,-6
